From ChEMBL document CHEMBL1961873, “Compounds: GSK PKIS; Assays: Nanosyn kinase panel” (2012)

Assays:
[1] = biological target: Tyrosine-protein kinase SYK (Homo sapiens) (UniProt P43405); details: at 1 µM
[2] = biological target: T1, Tyrosine-protein kinase Tec (Homo sapiens) (UniProt P42680); details: at 0.1 µM
T1 sequence (whole entry): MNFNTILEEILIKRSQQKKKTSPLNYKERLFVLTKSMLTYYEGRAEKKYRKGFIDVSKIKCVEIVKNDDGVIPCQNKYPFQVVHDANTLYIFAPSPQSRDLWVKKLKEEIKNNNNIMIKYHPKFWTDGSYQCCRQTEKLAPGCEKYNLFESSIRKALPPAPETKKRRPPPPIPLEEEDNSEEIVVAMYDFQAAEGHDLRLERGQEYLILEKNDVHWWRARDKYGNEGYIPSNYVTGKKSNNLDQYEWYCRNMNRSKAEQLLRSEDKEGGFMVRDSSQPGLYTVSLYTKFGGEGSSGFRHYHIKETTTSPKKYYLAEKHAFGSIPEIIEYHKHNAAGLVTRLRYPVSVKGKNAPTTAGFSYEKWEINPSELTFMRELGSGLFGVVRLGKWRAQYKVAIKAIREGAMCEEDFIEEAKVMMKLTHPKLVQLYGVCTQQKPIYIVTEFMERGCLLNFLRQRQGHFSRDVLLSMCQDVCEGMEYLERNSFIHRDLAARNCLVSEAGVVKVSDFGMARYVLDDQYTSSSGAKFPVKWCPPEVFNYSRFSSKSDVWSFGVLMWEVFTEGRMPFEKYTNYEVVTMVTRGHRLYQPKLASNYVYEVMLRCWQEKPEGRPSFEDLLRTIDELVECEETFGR

[3] = biological target: T1, Tyrosine-protein kinase Tec (Homo sapiens); details: at 1 µM
[4] = biological target: Angiopoietin-1 receptor (Homo sapiens) (UniProt Q02763); details: at 0.1 µM
[5] = biological target: Angiopoietin-1 receptor (Homo sapiens) (UniProt Q02763); details: at 1 µM
[6] = biological target: T2, Non-receptor tyrosine-protein kinase TNK1 (Homo sapiens) (UniProt Q13470); details: at 0.1 µM
T2 sequence (whole entry): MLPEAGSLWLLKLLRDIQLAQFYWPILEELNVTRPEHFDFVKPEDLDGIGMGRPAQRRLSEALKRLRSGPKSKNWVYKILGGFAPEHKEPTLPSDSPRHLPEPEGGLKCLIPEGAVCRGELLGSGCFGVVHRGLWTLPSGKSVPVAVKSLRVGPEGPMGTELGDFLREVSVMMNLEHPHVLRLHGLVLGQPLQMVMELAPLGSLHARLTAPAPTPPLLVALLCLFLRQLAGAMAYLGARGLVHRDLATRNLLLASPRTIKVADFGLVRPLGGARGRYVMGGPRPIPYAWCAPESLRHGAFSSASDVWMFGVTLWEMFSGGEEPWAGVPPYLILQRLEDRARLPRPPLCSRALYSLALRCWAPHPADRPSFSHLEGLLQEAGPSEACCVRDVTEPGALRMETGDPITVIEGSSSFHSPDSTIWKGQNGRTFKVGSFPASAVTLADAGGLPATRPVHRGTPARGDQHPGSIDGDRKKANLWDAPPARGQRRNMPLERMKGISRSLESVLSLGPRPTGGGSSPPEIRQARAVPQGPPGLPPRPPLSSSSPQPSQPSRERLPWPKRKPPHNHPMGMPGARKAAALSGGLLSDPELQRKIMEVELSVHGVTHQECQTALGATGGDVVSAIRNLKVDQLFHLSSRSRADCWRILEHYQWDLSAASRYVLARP

[7] = biological target: T2, Non-receptor tyrosine-protein kinase TNK1 (Homo sapiens); details: at 1 µM
[8] = biological target: Activated CDC42 kinase 1 (Homo sapiens) (UniProt Q07912); details: at 0.1 µM
[9] = biological target: Activated CDC42 kinase 1 (Homo sapiens) (UniProt Q07912); details: at 1 µM
[10] = biological target: High affinity nerve growth factor receptor (Homo sapiens) (UniProt P04629); details: at 0.1 µM
[11] = biological target: High affinity nerve growth factor receptor (Homo sapiens) (UniProt P04629); details: at 1 µM
[12] = biological target: BDNF/NT-3 growth factors receptor (Homo sapiens) (UniProt Q16620); details: at 0.1 µM
[13] = biological target: BDNF/NT-3 growth factors receptor (Homo sapiens) (UniProt Q16620); details: at 1 µM
[14] = biological target: NT-3 growth factor receptor (Homo sapiens) (UniProt Q16288); details: at 0.1 µM
[15] = biological target: NT-3 growth factor receptor (Homo sapiens) (UniProt Q16288); details: at 1 µM
[16] = biological target: T3, Tyrosine-protein kinase TXK (Homo sapiens) (UniProt P42681); details: at 0.1 µM
T3 sequence (whole entry): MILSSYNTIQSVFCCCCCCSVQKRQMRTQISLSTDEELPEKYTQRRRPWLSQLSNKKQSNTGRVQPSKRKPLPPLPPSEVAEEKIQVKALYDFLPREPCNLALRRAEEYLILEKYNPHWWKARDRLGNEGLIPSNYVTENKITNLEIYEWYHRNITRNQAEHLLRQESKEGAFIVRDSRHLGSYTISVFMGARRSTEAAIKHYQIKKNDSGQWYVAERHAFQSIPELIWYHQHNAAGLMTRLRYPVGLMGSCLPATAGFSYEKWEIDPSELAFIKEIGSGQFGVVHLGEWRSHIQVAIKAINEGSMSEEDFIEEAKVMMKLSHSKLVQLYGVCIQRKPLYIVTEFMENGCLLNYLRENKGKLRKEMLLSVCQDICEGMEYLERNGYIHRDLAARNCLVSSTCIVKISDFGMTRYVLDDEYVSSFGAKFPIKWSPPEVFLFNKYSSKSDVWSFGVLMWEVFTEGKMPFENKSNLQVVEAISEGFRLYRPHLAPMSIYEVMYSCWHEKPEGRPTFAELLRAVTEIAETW

[17] = biological target: T3, Tyrosine-protein kinase TXK (Homo sapiens); details: at 1 µM
[18] = biological target: Non-receptor tyrosine-protein kinase TYK2 (Homo sapiens) (UniProt P29597); details: at 0.1 µM;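 note: each value is a mean of the inhibition readings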
[19] = biological target: T4, Dual specificity protein kinase TTK (Homo sapiens) (UniProt P33981); details: at 1 µM;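 note: reported figures are mean TTK inhibition at 1 µM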
T4 sequence (whole entry): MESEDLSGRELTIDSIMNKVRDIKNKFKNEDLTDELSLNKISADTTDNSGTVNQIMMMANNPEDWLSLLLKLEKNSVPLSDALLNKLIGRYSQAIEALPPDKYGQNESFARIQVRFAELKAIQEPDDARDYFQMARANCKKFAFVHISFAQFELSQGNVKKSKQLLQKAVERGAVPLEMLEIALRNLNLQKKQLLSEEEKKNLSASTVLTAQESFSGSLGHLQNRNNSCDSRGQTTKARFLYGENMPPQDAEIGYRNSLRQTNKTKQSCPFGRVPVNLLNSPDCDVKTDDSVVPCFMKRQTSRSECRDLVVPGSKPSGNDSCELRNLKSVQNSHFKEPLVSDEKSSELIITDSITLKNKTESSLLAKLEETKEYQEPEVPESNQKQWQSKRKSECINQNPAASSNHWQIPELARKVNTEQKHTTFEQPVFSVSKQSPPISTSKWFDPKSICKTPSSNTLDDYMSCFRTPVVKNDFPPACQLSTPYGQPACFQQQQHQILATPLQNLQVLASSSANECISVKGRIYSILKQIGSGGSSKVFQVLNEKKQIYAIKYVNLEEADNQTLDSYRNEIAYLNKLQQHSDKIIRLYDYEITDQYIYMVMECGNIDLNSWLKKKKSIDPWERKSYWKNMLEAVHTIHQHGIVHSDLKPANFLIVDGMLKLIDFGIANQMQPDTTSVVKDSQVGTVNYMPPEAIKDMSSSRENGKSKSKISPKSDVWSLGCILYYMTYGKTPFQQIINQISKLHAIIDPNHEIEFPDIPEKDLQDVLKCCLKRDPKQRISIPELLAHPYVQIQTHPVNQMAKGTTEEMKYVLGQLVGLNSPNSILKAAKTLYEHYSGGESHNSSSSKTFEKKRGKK

[20] = biological target: T5, Aurora kinase A (Homo sapiens) (UniProt O14965); details: at 0.1 µM;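 note: each reported value is a mean percent inhibition of Aurora-A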
T5 sequence (whole entry): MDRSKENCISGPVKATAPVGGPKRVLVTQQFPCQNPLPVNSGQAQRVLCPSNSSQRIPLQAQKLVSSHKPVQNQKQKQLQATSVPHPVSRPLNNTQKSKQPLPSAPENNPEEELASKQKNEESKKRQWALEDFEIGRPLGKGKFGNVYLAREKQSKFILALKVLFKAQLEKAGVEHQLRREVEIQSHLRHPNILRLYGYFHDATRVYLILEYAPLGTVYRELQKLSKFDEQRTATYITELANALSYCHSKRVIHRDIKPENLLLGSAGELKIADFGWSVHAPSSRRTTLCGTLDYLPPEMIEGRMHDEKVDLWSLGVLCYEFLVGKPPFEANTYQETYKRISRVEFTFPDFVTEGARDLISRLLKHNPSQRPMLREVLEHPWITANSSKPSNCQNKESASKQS

BDNF/NT-3 growth factors receptor (Homo sapiens), sequence (Q16620 32-822 limits assumed): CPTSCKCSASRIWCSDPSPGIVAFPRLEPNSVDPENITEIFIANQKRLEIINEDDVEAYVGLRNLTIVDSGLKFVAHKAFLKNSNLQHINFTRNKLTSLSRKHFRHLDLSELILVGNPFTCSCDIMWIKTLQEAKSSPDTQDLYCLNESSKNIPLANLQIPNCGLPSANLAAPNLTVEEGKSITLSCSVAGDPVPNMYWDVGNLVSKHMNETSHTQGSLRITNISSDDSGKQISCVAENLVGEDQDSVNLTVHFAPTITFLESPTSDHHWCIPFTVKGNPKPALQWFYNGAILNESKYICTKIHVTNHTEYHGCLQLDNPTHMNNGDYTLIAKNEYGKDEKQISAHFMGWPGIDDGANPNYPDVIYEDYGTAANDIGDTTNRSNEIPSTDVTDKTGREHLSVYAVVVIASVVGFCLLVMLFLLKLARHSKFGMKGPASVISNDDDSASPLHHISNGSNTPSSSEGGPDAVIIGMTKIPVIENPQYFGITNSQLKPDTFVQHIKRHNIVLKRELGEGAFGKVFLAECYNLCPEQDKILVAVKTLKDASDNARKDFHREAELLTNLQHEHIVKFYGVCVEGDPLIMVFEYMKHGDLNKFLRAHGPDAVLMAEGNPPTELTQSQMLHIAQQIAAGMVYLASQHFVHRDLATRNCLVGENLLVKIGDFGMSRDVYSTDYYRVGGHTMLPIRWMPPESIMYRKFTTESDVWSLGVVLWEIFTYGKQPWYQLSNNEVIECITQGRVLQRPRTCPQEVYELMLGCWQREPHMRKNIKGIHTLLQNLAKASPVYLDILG
Angiopoietin-1 receptor (Homo sapiens), sequence (Q02763 whole entry): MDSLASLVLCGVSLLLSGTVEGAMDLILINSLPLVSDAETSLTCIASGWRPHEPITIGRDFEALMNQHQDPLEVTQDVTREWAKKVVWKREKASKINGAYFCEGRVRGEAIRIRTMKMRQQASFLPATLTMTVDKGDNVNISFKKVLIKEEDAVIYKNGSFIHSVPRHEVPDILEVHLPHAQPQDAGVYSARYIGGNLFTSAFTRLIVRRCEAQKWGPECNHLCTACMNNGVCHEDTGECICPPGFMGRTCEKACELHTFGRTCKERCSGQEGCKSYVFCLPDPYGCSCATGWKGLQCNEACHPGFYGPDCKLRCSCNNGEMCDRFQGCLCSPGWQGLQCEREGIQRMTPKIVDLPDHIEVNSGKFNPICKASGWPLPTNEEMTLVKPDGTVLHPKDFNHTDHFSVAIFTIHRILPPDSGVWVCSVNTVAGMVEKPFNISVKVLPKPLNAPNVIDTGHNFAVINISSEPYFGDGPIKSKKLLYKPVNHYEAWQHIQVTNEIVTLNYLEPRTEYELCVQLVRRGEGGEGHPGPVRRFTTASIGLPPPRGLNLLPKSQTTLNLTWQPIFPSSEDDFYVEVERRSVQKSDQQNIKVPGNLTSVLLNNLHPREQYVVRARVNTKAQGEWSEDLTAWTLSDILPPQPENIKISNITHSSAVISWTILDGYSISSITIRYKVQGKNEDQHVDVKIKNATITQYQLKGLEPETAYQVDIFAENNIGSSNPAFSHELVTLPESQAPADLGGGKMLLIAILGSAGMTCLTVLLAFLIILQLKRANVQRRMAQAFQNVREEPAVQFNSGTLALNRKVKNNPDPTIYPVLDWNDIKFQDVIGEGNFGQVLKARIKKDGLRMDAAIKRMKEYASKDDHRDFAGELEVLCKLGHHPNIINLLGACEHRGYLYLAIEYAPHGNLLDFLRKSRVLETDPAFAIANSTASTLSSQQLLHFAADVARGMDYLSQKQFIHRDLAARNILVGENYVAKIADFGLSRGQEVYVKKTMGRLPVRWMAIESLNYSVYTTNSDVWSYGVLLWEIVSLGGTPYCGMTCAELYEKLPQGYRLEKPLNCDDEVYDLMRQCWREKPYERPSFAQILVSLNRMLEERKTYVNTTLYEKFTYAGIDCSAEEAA
High affinity nerve growth factor receptor (Homo sapiens), sequence (P04629 33-796 limits assumed): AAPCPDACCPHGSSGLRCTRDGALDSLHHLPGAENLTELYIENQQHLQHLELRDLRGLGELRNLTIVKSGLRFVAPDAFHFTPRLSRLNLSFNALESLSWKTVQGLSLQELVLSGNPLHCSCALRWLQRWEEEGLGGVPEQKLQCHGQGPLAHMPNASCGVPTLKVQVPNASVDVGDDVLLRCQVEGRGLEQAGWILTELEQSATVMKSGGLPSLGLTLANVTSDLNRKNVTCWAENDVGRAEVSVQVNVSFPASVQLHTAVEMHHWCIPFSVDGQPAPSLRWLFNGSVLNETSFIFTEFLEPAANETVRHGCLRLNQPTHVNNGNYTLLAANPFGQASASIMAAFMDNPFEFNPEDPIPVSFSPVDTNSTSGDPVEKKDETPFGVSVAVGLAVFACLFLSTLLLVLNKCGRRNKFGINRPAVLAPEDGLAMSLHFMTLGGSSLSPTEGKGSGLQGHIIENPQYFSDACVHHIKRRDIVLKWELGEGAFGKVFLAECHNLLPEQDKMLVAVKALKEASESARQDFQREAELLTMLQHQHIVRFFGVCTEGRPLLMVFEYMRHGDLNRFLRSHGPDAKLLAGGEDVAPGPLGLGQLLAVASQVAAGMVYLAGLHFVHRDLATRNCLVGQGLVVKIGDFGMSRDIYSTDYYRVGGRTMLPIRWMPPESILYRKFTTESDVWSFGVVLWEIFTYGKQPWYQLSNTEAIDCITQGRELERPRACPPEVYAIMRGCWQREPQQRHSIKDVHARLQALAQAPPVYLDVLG
NT-3 growth factor receptor (Homo sapiens), sequence (Q16288 32-839 limits assumed): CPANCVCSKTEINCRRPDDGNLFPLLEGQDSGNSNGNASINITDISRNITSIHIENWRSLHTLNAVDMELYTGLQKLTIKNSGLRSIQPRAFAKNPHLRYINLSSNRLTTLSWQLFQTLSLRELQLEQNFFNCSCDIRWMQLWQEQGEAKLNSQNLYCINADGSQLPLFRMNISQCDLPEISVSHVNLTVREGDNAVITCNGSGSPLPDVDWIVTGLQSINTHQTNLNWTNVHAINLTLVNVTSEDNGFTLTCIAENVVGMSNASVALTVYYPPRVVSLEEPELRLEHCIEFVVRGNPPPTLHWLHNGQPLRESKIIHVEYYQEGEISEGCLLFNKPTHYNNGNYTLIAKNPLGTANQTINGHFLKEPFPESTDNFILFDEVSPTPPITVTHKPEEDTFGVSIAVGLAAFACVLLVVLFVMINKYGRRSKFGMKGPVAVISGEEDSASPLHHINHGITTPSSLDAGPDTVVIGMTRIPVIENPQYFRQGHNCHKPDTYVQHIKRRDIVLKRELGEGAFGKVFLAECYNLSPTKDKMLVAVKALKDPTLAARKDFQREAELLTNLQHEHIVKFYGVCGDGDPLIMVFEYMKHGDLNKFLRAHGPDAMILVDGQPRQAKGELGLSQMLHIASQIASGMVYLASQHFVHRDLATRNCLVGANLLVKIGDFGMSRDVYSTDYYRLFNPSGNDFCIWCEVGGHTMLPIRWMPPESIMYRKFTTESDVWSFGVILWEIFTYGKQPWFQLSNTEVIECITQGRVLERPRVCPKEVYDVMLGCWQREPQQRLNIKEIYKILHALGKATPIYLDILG
Non-receptor tyrosine-protein kinase TYK2 (Homo sapiens), sequence (P29597 whole entry): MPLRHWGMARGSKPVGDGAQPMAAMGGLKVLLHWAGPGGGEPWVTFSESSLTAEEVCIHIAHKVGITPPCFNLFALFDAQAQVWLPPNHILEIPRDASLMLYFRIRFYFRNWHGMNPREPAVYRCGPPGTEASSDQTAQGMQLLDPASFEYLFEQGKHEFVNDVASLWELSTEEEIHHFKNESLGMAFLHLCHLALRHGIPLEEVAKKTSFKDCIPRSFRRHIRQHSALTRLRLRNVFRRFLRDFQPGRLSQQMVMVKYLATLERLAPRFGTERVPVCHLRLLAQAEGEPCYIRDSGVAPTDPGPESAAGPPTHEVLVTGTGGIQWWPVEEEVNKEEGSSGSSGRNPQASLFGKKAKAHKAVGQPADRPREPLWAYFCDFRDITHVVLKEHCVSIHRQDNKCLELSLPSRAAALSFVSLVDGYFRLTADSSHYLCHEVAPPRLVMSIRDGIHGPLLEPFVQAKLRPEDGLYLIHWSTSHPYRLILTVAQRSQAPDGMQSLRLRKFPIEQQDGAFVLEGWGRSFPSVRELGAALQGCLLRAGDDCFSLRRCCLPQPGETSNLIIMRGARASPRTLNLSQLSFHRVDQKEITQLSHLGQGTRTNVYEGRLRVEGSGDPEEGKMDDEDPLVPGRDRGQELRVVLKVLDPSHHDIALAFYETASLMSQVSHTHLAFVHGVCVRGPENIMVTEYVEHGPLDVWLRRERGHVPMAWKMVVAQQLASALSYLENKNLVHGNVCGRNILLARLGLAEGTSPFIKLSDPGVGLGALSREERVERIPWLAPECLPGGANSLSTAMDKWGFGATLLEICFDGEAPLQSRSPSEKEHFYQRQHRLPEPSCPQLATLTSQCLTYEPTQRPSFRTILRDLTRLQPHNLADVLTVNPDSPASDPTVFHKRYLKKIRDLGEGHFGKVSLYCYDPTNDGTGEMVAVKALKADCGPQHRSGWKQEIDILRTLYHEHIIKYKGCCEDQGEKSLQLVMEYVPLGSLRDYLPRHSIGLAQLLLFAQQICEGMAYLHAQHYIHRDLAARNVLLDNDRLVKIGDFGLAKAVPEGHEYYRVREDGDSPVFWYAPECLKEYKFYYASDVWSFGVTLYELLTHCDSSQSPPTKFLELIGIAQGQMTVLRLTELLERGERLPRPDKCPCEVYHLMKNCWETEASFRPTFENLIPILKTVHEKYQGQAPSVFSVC

SMILES	inhibition [1] [%]	inhibition [2] [%]	inhibition [3] [%]	inhibition [4] [%]	inhibition [5] [%]	inhibition [6] [%]	inhibition [7] [%]	inhibition [8] [%]	inhibition [9] [%]	inhibition [10] [%]	inhibition [11] [%]	inhibition [12] [%]	inhibition [13] [%]	inhibition [14] [%]	inhibition [15] [%]	inhibition [16] [%]	inhibition [17] [%]	inhibition [18] [%]	inhibition [19] [%]	inhibition [20] [%]
NS(=O)(=O)c1ccc(-c2cc3ccncc3cc2OCc2ccccc2)cc1	0.64	2.94	4.44	1.38	3.06	3.48	16	0.6	2.21	4.15	0.22	2.7	2.46	2.49	5.04	1.58	1.28	-3.96	9.25	2.34
Cc1ccc(NC(=O)CC2CC2)cc1-c1ccc(C(=O)NCC2CC2)cc1	0.5	5.07	8.67	2.75	6.74	2.27	10.1	0.82	3.94	3.3	1.04	1.14	3.38	2.32	4.16	3.64	5.85	-4.51	7.66	4.04
Nc1nccc(C#Cc2cncnc2Nc2ccc(OCc3cccc(F)c3)c(Cl)c2)n1	-0.63	5.34	13.6	4.38	3.5	5.1	8.89	1.73	3.21	4.45	9.29	3.48	11.3	2.67	9.94	3.85	8.58	-3.29	14.2	1.06
Cc1cc(O)cc(C)c1/C=C/c1cncc(C(=O)N(C)C)c1	2.96	3.84	5.03	5.65	10.7	–	1.79	1.45	2.24	2.88	2.43	1.59	0.08	2.73	1.59	2.92	3.74	-1.5	4.52	2.58
